Inconclusive results are not listed. A call without a number means that no potency is given here. Calls of active or inactive are those of the source. Calls follow the shape of the full dose curve.

For the assay, the target named is Beta-2 adrenergic receptor (Homo sapiens) (UniProt P07550). The assay is described as follows: Adrenergic beta2 receptor (ADRB2) small molecule agonists, cell-based qHTS assay (AID 1963593).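 Also: CHO cells stably overexpressing human ADRB2.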 In a few lines:
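CHO cells stably over-expressing ADRB2 were plated overnight at 37C, then dosed with compounds plus a stimulation mix containing 100uM IBMX and 25uM Ro-20-1724 for 0.5hr at room temperature. cAMP was measured by HTRF competition, 1hr.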
On the technique in general: Quantitative high-throughput screening tests each substance at several concentrations.

Beta-2 adrenergic receptor (Homo sapiens), sequence (P07550 whole entry, looked up): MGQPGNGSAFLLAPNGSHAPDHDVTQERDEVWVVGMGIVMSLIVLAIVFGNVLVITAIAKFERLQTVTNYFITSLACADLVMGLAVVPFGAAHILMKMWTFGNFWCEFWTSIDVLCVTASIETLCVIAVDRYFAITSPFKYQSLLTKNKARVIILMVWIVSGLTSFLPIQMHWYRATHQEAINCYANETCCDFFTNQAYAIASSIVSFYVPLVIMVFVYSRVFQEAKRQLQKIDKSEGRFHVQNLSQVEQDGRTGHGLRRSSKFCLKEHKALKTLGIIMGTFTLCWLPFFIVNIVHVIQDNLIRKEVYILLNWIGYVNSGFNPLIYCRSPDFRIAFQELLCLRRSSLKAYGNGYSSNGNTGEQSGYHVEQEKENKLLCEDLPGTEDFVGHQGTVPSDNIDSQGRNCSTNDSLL

With `CO[C@@H]1COCC[C@@H]1N[C@@H]1CC[C@@](C(=O)N2CCc3ncc(C(F)(F)F)cc3C2)(C(C)C)C1`, the Potency entry is “inactive”. `CC(C)[C@H](N)C(=O)OCCOCn1cnc2c(=O)[nH]c(N)nc21`: the Potency result was “inactive”. On to `Cn1c(=O)cc(Oc2ccc(F)cc2F)c2cnc(NCC(C)(C)O)nc21`, for which the Potency entry was “inactive”. As for `CC(C)NCCCC1(C(N)=O)c2ccccc2-c2ccccc21`, the Potency result is “inactive”. Turning to `NC(N)=NC(=O)Cc1c(Cl)cccc1Cl`, the Potency entry was “inactive”. As to `CC(CN(C)C)C(C)(O)Cc1ccc(Cl)cc1` (stereo unspecified), the Potency result was “inactive”.

On to `O=C(O)c1ccc2cc(O)ccc2c1`, for which the Potency entry was “inactive”.

On to `Oc1cn2c(n1)Nc1ccc(Cl)c(Cl)c1C2`, for which the Potency entry was “inactive”. As for `CCOC(=O)CC1(C)OCC(C)O1` (stereo unspecified), the entry is “inactive”.

`C[N+]1(C)CCC(=C(c2ccccc2)c2ccccc2)CC1`: the Potency entry was “inactive”.

`CCOC(=O)CC(=O)c1cc(F)c(Cl)nc1Cl`: the Potency entry is “inactive”. As for `COC(=O)[C@@H]1[C@H]2C[C@H]3c4[nH]c5ccccc5c4CCN3C[C@@H]2CC[C@@H]1O`, the entry is “inactive”; as for `O=C(NCCO[N+](=O)[O-])c1cccnc1`, “inactive”. As for `CCC1NC(=O)c2cc(S(N)(=O)=O)c(Cl)cc2N1` (stereo unspecified), the entry is “inactive”; as for `NCCCC[C@H](N[C@@H](CCc1ccccc1)C(=O)O)C(=O)N1CCC[C@H]1C(=O)O`, “inactive”; as for `COc1cc(OC)cc(OC)c1`, “inactive”. Consider `COc1c(C)c2c(c(O)c1C/C=C(\C)CCC(=O)O)C(=O)OC2`, for which the Potency result is “inactive”. As for `O=Cc1c2ccccc2c(Cl)c2ccccc12`, the entry is “inactive”; as for `FC(F)(F)C(F)(F)C(F)(F)C(F)(F)CCI`, “inactive”; as for `C=C(C)CCCC`, “inactive”. As for `CCN1CCCC1CNC(=O)c1cc(S(N)(=O)=O)ccc1OC` (stereo unspecified), the entry is “inactive”. Next, `NC(=O)c1ccccc1[N+](=O)[O-]`: “inactive”.

Regarding `CN1CCN(CCCN2c3ccccc3Sc3ccc(C(F)(F)F)cc32)CC1`, the Potency result is “inactive”. As for `O=C(OCC(COC(=O)c1ccccc1)(COC(=O)c1ccccc1)COC(=O)c1ccccc1)c1ccccc1`, the entry is “inactive”; as for `CCCCCCCCOc1ccc(C(=O)O)cc1`, “inactive”; as for `O=C(NCCc1c[nH]c2ccccc12)c1cccnc1`, “inactive”. As for `O=S(=O)(O)c1ccc(O)c2ncccc12`, the entry is “inactive”; as for `CO/N=C(\C(=O)O)c1csc(NC(=O)CCl)n1`, “inactive”; as for `CCCCCc1ccco1`, “inactive”. Next, `CC1=NN(c2ccc(C(=O)O)cc2)C(=O)C1`: “inactive”; `Cc1ccc(OC(=O)c2ccccc2O)cc1`: “inactive”.

In the case of `Cc1nc2n(c(=O)c1CCN1CCC(c3noc4cc(F)ccc34)CC1)CCC[C@H]2O`, the Potency result is “inactive”. Next, `CC1=CC(O)CC(C)(C)C1` (stereo unspecified): “inactive”; `c1ccc(SSc2ccccc2)cc1`: “inactive”.

As to `C=CC(=O)OCCCCCCCCCC`, the Potency entry was “inactive”. Take `COc1ccc(-c2cc(=O)c3c(O)cc(O[C@@H]4O[C@H](CO[C@@H]5O[C@@H](C)[C@H](O)[C@@H](O)[C@H]5O)[C@@H](O)[C@H](O)[C@H]4O)cc3o2)cc1O`: the Potency result was “inactive”. Next, `CCC(=O)c1c(O)cc(O)cc1O`: “inactive”.

Consider `CCCCCCCCCCCc1ccccc1`, for which the Potency entry is “inactive”. As for `CCCN(CCC)c1c([N+](=O)[O-])cc(C(F)(F)F)c(N)c1[N+](=O)[O-]`, the entry is “inactive”; as for `CCC(C(=O)O)c1ccc(N2Cc3ccccc3C2=O)cc1` (stereo unspecified), “inactive”; as for `CCc1ccc(CC)cc1`, “inactive”.
